From the supplement of paper PMC6555819

tested on: VDR:RXRa (NR concentration 270 nM, RXRa partner concentration 90 nM); experiment: PBM binding z-score (relative to random genomic background probes); higher = stronger binding; sequences stand for … in GC…GCGATTGACAGCGTAGAATGAAGG
Procedure: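 Protein-binding microarray (Agilent 4x180K custom design, double-stranded 60-nt probes: 5' GC cap, 34-nt variable region, 24-nt constant primer region; full probe sequence given). Purified or IVT nuclear receptor:RXRα heterodimers (3:1 NR:RXRα, mostly 270:90 nM) or homodimers were incubated for 1 h in PBS with 2% milk and no ligand, then detected with Alexa488 antibodies. Fluorescence from o1-orientation probes (~5 replicates averaged) was converted to z-scores against 500 random hg19 background probes. Variable regions are seed direct-repeat (DR0–DR5) sites, all their single-nucleotide variants and half-site ablations.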

Sequence	PBM binding z-score
CCTTACGGGTCACTGAGAGGTTATAGCATTTGGA	4.55
AGAAGGAGGTTATTAAGATCAGGGAATTGCGGTC	1.89
CAAACTAGGTCAAGGGCAAAGTCGGTTTGTGCCA	2.54
CCTAGTTGGTCAAGGTCATACACGCTATAGGTAC	4.33
ATCGAAAGGTCGAGGTAAGTATAGAGAAAGGGAA	2.36
CGTCAAAGTTTAAGGTAACGTAACAGAAAGCAGC	0.3
GCTCGGAGGACAAGGTCGGAGCTTTGTCCGTAGA	-0.159
GCTAGCAGGCCATTTGGGTCACTCATTGACGGGC	0.798
TCGAGTAGGTTAACAATGGGGCATTCAGCTTTCT	0.406
ATCTCTAGGTAACAAGTTCGGTGAAAGAGAGGAC	0.955
CCTAGTTGGTCAGGAGGTCACACAGCGGATATGA	3.94
TAGCTTAGGTCAGATCGGGCCAGTATACGCTATA	0.872
ATCGATAGGTCGAGGTGAGTATAGAGAAAGGGAA	0.414
TCTTGTAGATCAACAGGAGGTTAAGATAGATCGA	0.488
CGAACTAGGTCAAGGACACTGAATCTCCGCACGC	1.57
TAGCCTAGGTCATGGGCCAGGATACCACGCGAAC	1.97
CTACCACGGTGAACAAGGTCGTTGATTACTATTC	3.47
GCTATTAGTTGAAAGGGCACCCGAATGATTCTCG	0.313
CGAACTAGGTCATTGACAGCACAGTGAATAGTAA	2.15
TCAGCCAGGTGAAGGTAACTCAGGTACGCAGTCG	0.261

Sequence	PBM binding z-score
TCTAGTTGGTTAAAGGTCACACACTCGAAATGCG	4.86
AGAATGAGGTTATTAAGATTAGGGAATTGCGGTC	1.29
AATACAGGGTCACTAAGCCAGAGTAGGTACGAAT	4.02
TTGCCAAGGTGAGCTGAGGTCGTTGATCCAACTC	3.93
TCATATAGGTAAATGCTAGCTGAAAGTCCGATCT	0.702
ATATGTAGGTTATCGGGTCAGTCAGTTTGCGCAT	4.27
ACAGACAGGTGATGAGGGTAACTCAGGCTATCAT	0.16
ACTAGCAGGCCAAGCGTCACTCAAGATTAGTCCG	-0.477
ATATGTAGGTTAGCTGCGGTCATTCAGACTAGGC	2.23
CGAACTATGTCATCCAGGACAGTGAATACATTGA	1.05
CCTGCTAGGTCAATGATCAGCTAAAGCAGCTCGC	0.447
ACTAGCGGGCCAAGGGTCACTCAAGATTAGTCCG	2.66
CCTACTGGGCCATTCACAGGTCATTGATCATATG	1.72
CAAACTAGGTCACGAAAGGTCACAGTCGAATGAC	6.75
TCGAGTAGGTTACCAATGGGGCTTTCAGCTTTCT	-0.42
CCTACTGGGCCACGAAAGGTCACTGATTCAGTGA	3.77
TCTTGTAGATCAGCAGGTTAACAAAGCTGGCCAA	0.696
CGTACTGGGCCAAAGGTCATTGATTCCAATGCTC	5.07
ATATGTAGGTTAGCTGGGATCATTCAGACTAGGC	0.919
CCTACTGGGCCATTCAGAGGTCAGTGATCATATG	1.59
